Reference: PubChem BioAssay (NCI)
Compounds without any hit were thinned out: in the full panel of roughly 79,000, 15% have a hit. Calls of active or inactive are those of the source. No stated cut-off is given here; in the data, active means growth inhibition above about 70%; inactive means the rest.

Columns and labels:
[1] = NCI Yeast Anticancer Drug Screen. Data for the rad52 strain (AID 147);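 further: 0% = growth of vehicle-treated control cultures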; details: S. cerevisiae rad52 mutant growth inhibition, hits give high values
How it was run: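 Yeast strain carrying a DNA damage repair alteration was exposed to test compounds. Growth inhibition was measured relative to vehicle-treated controls.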

[2] = NCI Yeast Anticancer Drug Screen. Data for the wt1 strain (AID 149);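 further: 0% = growth of vehicle-treated wt1 cultures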; details: S. cerevisiae wt1 strain (SPY 50644) growth inhibition, hits give high values
How it was run: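 Yeast wt1 strain exposed to compounds; growth inhibition measured relative to vehicle-treated controls.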

[3] = NCI Yeast Anticancer Drug Screen. Data for the rad50EPP+ strain (AID 151);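 further: 0% = growth of vehicle-treated control cultures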; details: S. cerevisiae rad50 mutant strain, hits give high values
How it was run: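 Yeast strain carrying rad50 alteration (rad50EPP+) exposed to compounds; growth inhibition measured relative to vehicle-treated controls.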

[4] = NCI Yeast Anticancer Drug Screen. Data for the mgt1 strain (AID 153); details: S. cerevisiae mgt1 mutant growth inhibition, hits give high values
How it was run: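 Yeast mgt1 strain (DNA repair/cell-cycle alteration panel) exposed to compounds; growth inhibition measured relative to vehicle-treated controls.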

[5] = NCI Yeast Anticancer Drug Screen. Data for the rad14 strain (AID 159);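 further: 0% = growth of vehicle-treated control cultures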; details: S. cerevisiae rad14 strain growth inhibition, hits give high values
How it was run: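 Yeast cells carrying a defined DNA-repair defect were exposed to compounds, and growth inhibition was calculated relative to vehicle-treated control cultures.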

[6] = NCI Yeast Anticancer Drug Screen. Data for the CLN2oe strain (AID 163);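 further: 0% = growth of vehicle-only control cultures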; details: S. cerevisiae CLN2oe strain, hits give high values
How it was run: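 Yeast cells carrying a defined cell-cycle control alteration were exposed to test compounds. Growth inhibition was scored against vehicle-treated control cultures.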

[7] = NCI Yeast Anticancer Drug Screen. Data for the wt2 strain (AID 169);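 further: 0% = growth of vehicle-treated yeast cultures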; details: S. cerevisiae wt2 strain growth inhibition, hits give high values
How it was run: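 Yeast cells were exposed to test compounds, and growth inhibition was measured relative to vehicle-treated controls.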

[8] = NCI Yeast Anticancer Drug Screen. Data for the mlh1 strain (AID 171);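 further: 0% = growth of vehicle-treated control cultures of the same strain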; details: S. cerevisiae mlh1 strain growth inhibition, hits give high values
How it was run: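 Yeast carrying a defined genetic alteration in DNA damage repair or cell cycle control were exposed to test compounds. Growth inhibition was measured relative to vehicle-treated controls.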

[9] = NCI Yeast Anticancer Drug Screen. Data for the sgs1 strain (AID 173);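 further: 0% = growth of vehicle-only control cultures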; details: S. cerevisiae sgs1 mutant, hits give high values
How it was run: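 Yeast mutant strains carrying defined defects in DNA damage repair or cell cycle control were exposed to test compounds. Growth inhibition was scored against vehicle-treated controls.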

[10] = NCI Yeast Anticancer Drug Screen. Data for the rad50 strain (AID 155);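 further: 0% = growth of vehicle-only cultures of the same strain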; details: S. cerevisiae rad50 strain growth inhibition, hits give high values
How it was run: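 Yeast carrying a defined DNA repair defect were exposed to test compounds, and growth was compared with vehicle-treated controls to give percent inhibition.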

[11] = NCI Yeast Anticancer Drug Screen. Data for the mec2-1 strain (AID 157); details: S. cerevisiae mec2-1 strain, hits give high values
How it was run: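 mec2-1 yeast strain, carrying an alteration in DNA damage repair or cell cycle control, was exposed to compounds; growth inhibition was measured relative to vehicle-treated controls.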

[12] = NCI Yeast Anticancer Drug Screen. Data for the sgs1 mgt1 strain (AID 161);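 further: 0% = growth of cultures given vehicle only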; details: S. cerevisiae sgs1 mgt1 strain, hits give high values
How it was run: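 Percent growth inhibition was derived by comparing compound-exposed mutant yeast with vehicle-exposed cultures. The strain carries alterations in DNA damage repair.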

[13] = NCI Yeast Anticancer Drug Screen. Data for the cln2 rad14 strain (AID 165);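 further: 0% = growth equal to vehicle treated cultures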; details: S. cerevisiae cln2 rad14 strain, hits give high values
How it was run: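 Yeast carrying cln2 and rad14 alterations (cell cycle control and DNA damage repair) were exposed to compounds. Growth inhibition was measured against vehicle-treated controls.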

[14] = NCI Yeast Anticancer Drug Screen. Data for the bub3 strain (AID 167); details: S. cerevisiae bub3 mutant strain, hits give high values
How it was run: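 Compounds were applied to a genetically altered yeast strain carrying a cell-cycle control defect. Growth inhibition was scored against vehicle-treated controls.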

[15] = NCI Yeast Anticancer Drug Screen. Data for the mlh1 rad18 strain (AID 175); details: S. cerevisiae mlh1 rad18 strain growth inhibition, hits give high values
How it was run: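 Growth inhibition of the yeast strain was measured after compound exposure and expressed relative to vehicle-treated controls. The strain carries defined defects in DNA damage repair.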

[16] = NCI Yeast Anticancer Drug Screen. Data for the rad18 strain (AID 177); details: S. cerevisiae rad18 mutant growth inhibition, hits give high values
How it was run: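 Yeast carrying a defined DNA damage repair alteration were exposed to compounds. Growth inhibition was expressed relative to vehicle-treated controls.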

[17] = at 5.0 µM (retest, dose inferred, filed as 0.5)
[18] = at 50.0 µM (retest, dose inferred, filed as 5.0)

Measured: growth inhibition

CC(=O)[O-].O=C([CH-]C(=O)c1ccccc1)c1ccccc1.O=C([CH-]C(=O)c1ccccc1)c1ccccc1.[Sm+3]
inactive: [1]; at 1.2 µM 4% | [1]; at 3.7 µM -2% | [2]; at 1.2 µM 4% | [2]; at 3.7 µM 4% | [2]; at 11.0 µM 25% | [3]; at 1.2 µM 35% | [3]; at 11.0 µM 52% | [4]; at 1.2 µM 0% | [4]; at 3.7 µM 6% | [4]; at 11.0 µM 50% | [5]; at 1.2 µM 6% | [5]; at 3.7 µM 7% | [6]; at 1.2 µM -3% | [6]; at 3.7 µM 6% | [6]; at 11.0 µM 45% | [7]; at 1.2 µM 1% | [7]; at 3.7 µM 8% | [7]; at 11.0 µM 65% | [8]; at 1.2 µM 3% | [8]; at 3.7 µM 8% | [9]; at 1.2 µM 2% | [9]; at 3.7 µM 7% | [9]; at 11.0 µM 59%
active: [1]; at 11.0 µM 80% | [1]; at 33.0 µM 97% | [1]; at 100.0 µM 98% | [2]; at 33.0 µM 98% | [2]; at 100.0 µM 97% | [3]; at 3.7 µM 70% | [3]; at 33.0 µM 70% | [3]; at 100.0 µM 79% | [4]; at 33.0 µM 98% | [4]; at 100.0 µM 98% | [5]; at 11.0 µM 97% | [5]; at 33.0 µM 99% | [5]; at 100.0 µM 98% | [6]; at 33.0 µM 97% | [6]; at 100.0 µM 97% | [7]; at 33.0 µM 98% | [7]; at 100.0 µM 98% | [8]; at 11.0 µM 70% | [8]; at 33.0 µM 98% | [8]; at 100.0 µM 99% | [9]; at 33.0 µM 97% | [9]; at 100.0 µM 97%

Cc1onc(-c2ccccc2Cl)c1C1=N/C(=C/c2cc(Cl)cc(Cl)c2O)C(=O)O1
active: [1]; at 100.0 µM 70% | [2]; at 100.0 µM 74% | [10]; [18] 90% | [10]; at 50.0 µM 79.3% | [11]; [18] 90% | [12]; at 50.0 µM 78.6% | [13]; [17] 72% | [13]; at 50.0 µM 71.5% | [14]; at 50.0 µM 77.2% | [15]; at 50.0 µM 75.6%
inactive: [1]; at 1.2 µM -36% | [1]; at 3.7 µM -39% | [1]; at 11.0 µM -35% | [1]; at 33.0 µM -42% | [2]; at 1.2 µM -3% | [2]; at 3.7 µM -26% | [2]; at 11.0 µM -26% | [2]; at 33.0 µM -16% | [3]; at 1.2 µM -22% | [3]; at 3.7 µM -28% | [3]; at 11.0 µM 3% | [3]; at 33.0 µM -5% | [3]; at 100.0 µM -25% | [10]; at 1.2 µM -38% | [10]; at 3.7 µM -32% | [10]; [17] 33% | [10]; at 11.0 µM -35% | [10]; at 33.0 µM 2% | [10]; at 100.0 µM 69% | [11]; at 1.2 µM -32% | [11]; at 3.7 µM -35% | [11]; [17] 35% | [11]; at 11.0 µM -39% | [11]; at 33.0 µM -4% | [11]; at 50.0 µM 60% | [11]; at 100.0 µM 61% | [5]; at 1.2 µM -51% | [5]; at 3.7 µM -56% | [5]; at 11.0 µM -58% | [5]; at 33.0 µM -46% | [5]; at 100.0 µM 59% | [12]; [17] -9% | [12]; [18] 42% | [6]; at 1.2 µM -5% | [6]; at 3.7 µM -19% | [6]; at 11.0 µM -5% | [6]; at 33.0 µM 26% | [6]; at 100.0 µM 66% | [13]; [18] 60% | [14]; at 1.2 µM -55% | [14]; at 3.7 µM -40% | [14]; [17] 47% | [14]; at 11.0 µM -43% | [14]; at 33.0 µM -10% | [14]; [18] 65% | [14]; at 100.0 µM 68% | [7]; at 1.2 µM -12% | [7]; at 3.7 µM -12% | [7]; at 11.0 µM -18% | [7]; at 33.0 µM 11% | [7]; at 100.0 µM 62% | [8]; at 1.2 µM -39% | [8]; at 3.7 µM -42% | [8]; at 11.0 µM -27% | [8]; at 33.0 µM 3% | [8]; at 100.0 µM 49% | [9]; at 1.2 µM -19% | [9]; at 3.7 µM -39% | [9]; at 11.0 µM -23% | [9]; at 33.0 µM 11% | [9]; at 100.0 µM 69% | [15]; [17] 42% | [15]; [18] 46% | [16]; at 1.2 µM -46% | [16]; at 3.7 µM -50% | [16]; at 11.0 µM -44% | [16]; at 33.0 µM -21% | [16]; at 100.0 µM 58%

O=c1ccc(N=Nc2ccccc2)ccc1O
active: [1]; at 11.0 µM 95% | [1]; at 33.0 µM 99% | [1]; at 100.0 µM 98% | [2]; at 11.0 µM 97% | [2]; at 33.0 µM 99% | [2]; at 100.0 µM 97% | [3]; at 11.0 µM 88% | [3]; at 33.0 µM 98% | [3]; at 100.0 µM 97% | [10]; at 3.7 µM 87% | [10]; at 11.0 µM 97% | [10]; at 33.0 µM 99% | [10]; [18] 99% | [10]; at 50.0 µM 98.7% | [10]; at 100.0 µM 98% | [11]; at 11.0 µM 93% | [11]; at 33.0 µM 99% | [11]; [18] 99% | [11]; at 50.0 µM 98.7% | [11]; at 100.0 µM 98% | [5]; at 3.7 µM 91% | [5]; at 11.0 µM 98% | [5]; at 33.0 µM 99% | [5]; at 100.0 µM 99% | [12]; [18] 99% | [12]; at 50.0 µM 98.7% | [6]; at 11.0 µM 93% | [6]; at 33.0 µM 98% | [6]; at 100.0 µM 97% | [13]; [18] 98% | [13]; at 50.0 µM 98.1% | [14]; at 3.7 µM 77% | [14]; at 11.0 µM 97% | [14]; at 33.0 µM 99% | [14]; [18] 99% | [14]; at 50.0 µM 97.8% | [14]; at 100.0 µM 99% | [7]; at 3.7 µM 87% | [7]; at 11.0 µM 99% | [7]; at 33.0 µM 99% | [7]; at 100.0 µM 98%
inactive: [1]; at 1.2 µM 0% | [1]; at 3.7 µM 42% | [2]; at 1.2 µM 16% | [2]; at 3.7 µM 56% | [3]; at 1.2 µM -8% | [3]; at 3.7 µM 11% | [10]; at 1.2 µM 18% | [10]; [17] 34% | [11]; at 1.2 µM -1% | [11]; at 3.7 µM 37% | [11]; [17] 28% | [5]; at 1.2 µM 1% | [12]; [17] 44% | [6]; at 1.2 µM -6% | [6]; at 3.7 µM 33% | [13]; [17] -3% | [14]; at 1.2 µM 10% | [14]; [17] 22% | [7]; at 1.2 µM 31%
